# Activity calls are given as the source filed them. Unless noted, the rule behind the calls is not given here.
# Key:
# [1] = resazurin metabolic signal in HepG2 cells – cell-based, resazurin fluorescence, 24 h, PK04 Diversity Set, profiling panel (AID 1172); details: HepG2 viability, higher = more signal
# [2] = budding yeast growth changes without added modifier – OD600, strain BY4716, 24 h, basal condition, primary screen (AID 1173); details: S. cerevisiae BY4716 growth, OD600, 24 h; higher = more signal, called active from +8 up or from −8 down
# [3] = viability profiling in MM1S myeloma cells – cell-based, resazurin fluorescence, basal, 24 h, PK04 Diversity Set, profiling panel (AID 1174); details: higher = more signal, called active from +8 up or from −8 down;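 note: MM1S multiple myeloma cell line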
# [4] = target: Dihydroorotate dehydrogenase (quinone), mitochondrial (Plasmodium falciparum (isolate 3D7)) (UniProt Q08210); assay: inhibition of P. falciparum DHODH – biochemical, C-terminal His tag, absorbance 600 nm, primary screen (AID 1175); details: PfDHODH enzyme, DCIP absorbance 600 nm; higher = more signal, called active from +8 up or from −8 down;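 note: recombinant parasite enzyme with a five histidine tag at its C terminus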
# [5] = inhibition of PAO1 biofilm formation – strain PAO1, LB-PBS medium, absorbance 600 nm, primary screen (AID 1176); details: P. aeruginosa PAO1 growth/biofilm, A600, 12 h; higher = more signal
# [6] = growth modulation of vineyard yeast isolate – strain RM11-1a, OD600, basal, 24 h, primary screen (AID 1177);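 note: cultures grown under basal conditions with no added stressor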; details: S. cerevisiae RM11-1a growth, OD600, 24 h; higher = more signal, called active from +8 up or from −8 down
# [7] = growth of efflux-deficient E. coli DRC39 – strain DRC39, OD650, 24 h, E. coli filamentation inducers, primary screen (AID 1178);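 note: growth measured as culture turbidity by optical density at 650 nm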; details: E. coli DRC39 acrAB, higher = more signal, called active from +8 up or from −8 down
# [8] = growth of efflux-deficient E. coli DRC39 – strain DRC39, OD650, 48 h, E. coli filamentation inducers, primary screen (AID 1179);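 note: screen aims at cell division blockers that make cells filament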; details: E. coli DRC39 delta-acrAB growth, higher = more signal, called active from +8 up or from −8 down
# [9] = viability profiling in RPMI8226 myeloma cells – cell-based, resazurin fluorescence, basal, 24 h, PK04 Diversity Set, profiling panel (AID 1180); details: higher = more signal;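 note: RPMI8826 multiple myeloma cell line at 5000 cells per well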
# [10] = target: E3 ubiquitin-protein ligase XIAP (Homo sapiens) (UniProt P98170); assay: small molecules binding XIAP protein – biophysical, small-molecule microarray, fluorescence 635 nm, primary screen (AID 1181); details: higher = more signal;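 note: score merges 667 nm emission and signal to noise over triplicate slides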
# [11] = tested on: XIP peptide (Xip251-270) binding; assay: XIP fragment 251-270 binding compounds – biochemical, small-molecule microarray, fluorescence 635/667 nm, 0.1 µg/mL protein, primary screen (AID 1182); details: fluorescent protein binding, 635 nm, higher = more signal, called active from +8 up or from −8 down
# [12] = tested on: XIP peptide (Xip251-270); assay: compounds binding XIP fragment 251-270 – biochemical, small-molecule microarray, fluorescence 635/667 nm, 0.5 µg/mL protein, primary screen (AID 1183); details: fluorescence 635 nm, higher = more signal
# [13] = blood-stage malaria parasite viability loss – strain 3D7, DAPI fluorescence, 100 nL, primary screen (AID 1184);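 note: parasites grown inside human red blood cells in medium with human serum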; details: P. falciparum 3D7 growth, 3 d, higher = more signal
# [14] = target: Homeobox protein Hox-A13 (Mus musculus) (UniProt Q62424); assay: disruptors of Hoxa13 oligonucleotide interaction – biochemical, fluorescence polarization, labeled oligonucleotide, primary screen (AID 1185); details: Hoxa13:DNA binding, 15 min, higher = more signal, called active from +8 up or from −8 down
# [15] = blockers of DNA damage checkpoint Chk1 activation – imaging, HeLa, hydroxyurea, phospho-Chk1 antibody, percent positive cells, primary screen (AID 1186); details: hydroxyurea-induced phospho-Chk1 immunofluorescence imaging, higher = more signal
# [16] = blockers of DNA damage checkpoint Chk1 activation – imaging, HeLa, hydroxyurea, phospho-Chk1 nuclear intensity, primary screen (AID 1187); details: hydroxyurea-induced phospho-Chk1 immunofluorescence imaging, higher = more signal
# Chain of E3 ubiquitin-protein ligase XIAP (Homo sapiens) (P98170 whole entry, looked up, the tested form may be a part): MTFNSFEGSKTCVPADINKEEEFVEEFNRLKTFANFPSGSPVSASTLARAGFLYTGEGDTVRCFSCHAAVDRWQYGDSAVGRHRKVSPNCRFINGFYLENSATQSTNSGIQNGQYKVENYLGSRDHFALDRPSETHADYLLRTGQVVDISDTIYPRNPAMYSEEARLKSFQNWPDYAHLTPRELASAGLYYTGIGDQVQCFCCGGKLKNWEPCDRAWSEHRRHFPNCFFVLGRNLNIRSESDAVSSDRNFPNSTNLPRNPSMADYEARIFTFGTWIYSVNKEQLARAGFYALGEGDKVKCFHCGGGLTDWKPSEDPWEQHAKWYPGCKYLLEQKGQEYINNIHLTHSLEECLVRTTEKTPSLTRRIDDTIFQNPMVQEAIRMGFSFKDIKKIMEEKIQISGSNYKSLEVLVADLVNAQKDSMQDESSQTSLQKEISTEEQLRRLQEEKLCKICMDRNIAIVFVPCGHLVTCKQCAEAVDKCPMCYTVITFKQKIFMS
# Chain of Dihydroorotate dehydrogenase (quinone), mitochondrial (Plasmodium falciparum (isolate 3D7)) (Q08210 whole entry, looked up): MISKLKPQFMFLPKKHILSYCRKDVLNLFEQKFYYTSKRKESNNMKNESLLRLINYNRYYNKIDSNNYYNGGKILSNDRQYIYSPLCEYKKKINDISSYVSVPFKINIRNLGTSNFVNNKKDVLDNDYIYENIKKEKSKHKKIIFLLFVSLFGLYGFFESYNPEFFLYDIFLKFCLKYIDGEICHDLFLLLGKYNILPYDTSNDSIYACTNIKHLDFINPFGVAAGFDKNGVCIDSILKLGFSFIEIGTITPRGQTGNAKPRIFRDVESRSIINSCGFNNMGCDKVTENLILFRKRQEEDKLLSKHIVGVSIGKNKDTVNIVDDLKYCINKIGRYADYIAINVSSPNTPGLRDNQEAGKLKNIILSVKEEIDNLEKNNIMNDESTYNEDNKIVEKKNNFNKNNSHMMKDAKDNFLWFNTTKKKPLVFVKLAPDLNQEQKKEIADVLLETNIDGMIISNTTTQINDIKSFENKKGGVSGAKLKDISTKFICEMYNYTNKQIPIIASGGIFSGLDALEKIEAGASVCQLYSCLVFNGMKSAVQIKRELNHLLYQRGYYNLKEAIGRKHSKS
# Chain of Homeobox protein Hox-A13 (Mus musculus) (Q62424 whole entry, looked up): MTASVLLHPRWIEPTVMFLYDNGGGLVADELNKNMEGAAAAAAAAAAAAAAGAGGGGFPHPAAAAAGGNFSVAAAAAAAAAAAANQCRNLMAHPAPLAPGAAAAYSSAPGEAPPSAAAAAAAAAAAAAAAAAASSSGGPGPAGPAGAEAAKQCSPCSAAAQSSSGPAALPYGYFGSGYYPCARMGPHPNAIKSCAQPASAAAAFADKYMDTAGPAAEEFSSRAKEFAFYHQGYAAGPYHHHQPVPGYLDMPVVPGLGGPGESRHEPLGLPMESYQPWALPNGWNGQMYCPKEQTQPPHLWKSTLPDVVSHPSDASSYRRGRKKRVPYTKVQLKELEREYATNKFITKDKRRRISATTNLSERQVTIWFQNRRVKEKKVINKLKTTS
Compound,z-score [1],z-score [2],z-score [3],composite z-score [4],z-score [5],z-score [6],z-score [7],z-score [8],z-score [9],composite z-score [10],composite z-score [11],composite z-score [12],z-score [13],z-score [14],z-score [15],z-score [16]
COc1ccc(C(=O)Nc2ccc(CN3C(=O)[C@]4(O[C@H](CCn5cc([C@H](O)c6ccccc6)nn5)[C@@H]([Si](C)(C)c5ccc(OC)cc5)[C@@H]4C)c4ccccc43)cc2)cc1,-1.34,-0.884 (inactive),-3.17 (inactive),-0.0934 (inactive),1.55 (inactive),1.63 (inactive),0.938 (inactive),0.63 (inactive),-3.24,0.0623,-0.211 (inactive),-0.0268,-2.7,0.564 (inactive),0.107 (inactive),0.168 (inactive)
Cc1ccc(S[C@]2(C(=O)O)CC(=O)N(C3CCCCC3)[C@@H]2c2ccc(CO)cc2)cc1,-0.628,-1.74 (inactive),0.0977 (inactive),0.234 (inactive),0.512 (inactive),-0.332 (inactive),0.643 (inactive),1.48 (inactive),0.273,-0.0031,1.15 (inactive),0.929,0.756,-3.31 (inactive),-0.643 (inactive),-0.583 (inactive)
COc1ccccc1CN1C(=O)c2ccccc2[C@@H](C(=O)NCC(C)C)[C@@H]1c1ccc(CO)cc1,-1.4,0.352 (inactive),0.897 (inactive),0.769 (inactive),0.31 (inactive),0.777 (inactive),0.547 (inactive),0.347 (inactive),1.02,-0.104,0.25 (inactive),0.791,-1.24,-1.48 (inactive),0.0947 (inactive),0.525 (inactive)
CO[C@H]1O[C@H](CO)[C@@H](OC(=O)c2ccc(Br)cc2)[C@@H]2OC(=O)[C@H](Cc3cccc(Br)c3)C/C=C/C[C@@H](Cc3cccc(Br)c3)C(=O)O[C@@H]12,-0.673,-0.611 (inactive),-0.402 (inactive),-0.71 (inactive),0.566 (inactive),0.393 (inactive),0.198 (inactive),0.188 (inactive),-1.47,-0.0663,1.69 (inactive),0.675,-0.706,-2.82 (inactive),0.373 (inactive),0.574 (inactive)
O=C1N(CCS(=O)(=O)c2ccccc2)c2ccccc2[C@H]2OC(c3ccc(OCCCO)cc3)=N[C@@]12CCS(=O)(=O)c1ccccc1,0.248,2.94 (inactive),0.685 (inactive),0.761 (inactive),0.591 (inactive),3.96 (inactive),2.37 (inactive),1.04 (inactive),0.488,0.0197,2.51 (inactive),0.776,-2.05,0.758 (inactive),0.109 (inactive),0.545 (inactive)
CC(C)N1C(=O)c2ccccc2[C@](C)(C(=O)O)[C@@H]1c1ccc(CO)cc1,0.536,-0.942 (inactive),-0.0713 (inactive),-0.218 (inactive),0.332 (inactive),0.595 (inactive),0.0212 (inactive),0.421 (inactive),0.125,0.0767,0.202 (inactive),0.0967,0.859,-1.63 (inactive),0.113 (inactive),0.318 (inactive)
CO[C@H]1O[C@H](CO)[C@@H](OC(=O)Nc2ccc(C(F)(F)F)cc2)[C@H](OC(=O)Nc2ccccc2)[C@H]1OC(=O)Nc1ccccc1,-5.15,0.0673 (inactive),-6.47 (inactive),0.0214 (inactive),-0.276 (inactive),2.72 (inactive),0.201 (inactive),-1.17 (inactive),-6.11,0.166,1.91 (inactive),0.911,-2.56,-5.12 (inactive),-0.628 (inactive),-0.699 (inactive)
CCCC=C(CCC)[C@@H](NC(=O)Cc1ccccc1)c1ccc(C(=O)OC)cc1,-0.704,0.951 (inactive),-1.14 (inactive),-0.831 (inactive),0.964 (inactive),1.49 (inactive),0.276 (inactive),0.543 (inactive),-0.702,0.11,0.349 (inactive),0.34,-0.958,-1.93 (inactive),0.374 (inactive),-0.309 (inactive)
COC(=O)c1ccc(OC)c(/C=C\CC(CCc2ccccc2)OC(=O)c2ccncc2)c1 (stereo not drawn),0.263,0.0069 (inactive),0.472 (inactive),-3.1 (inactive),0.0619 (inactive),-0.0204 (inactive),0.0514 (inactive),-0.379 (inactive),1.24,2.62,-0.661 (inactive),-0.329,-0.687,-2.52 (inactive),0.0946 (inactive),0.459 (inactive)
CC(C)c1ccc(NN2C(C(O)c3ccccn3)C=CC3C(=O)N(c4ccccc4)C(=O)C32)cc1 (stereo not drawn),-0.981,-0.147 (inactive),-1.17 (inactive),1.87 (inactive),0.0895 (inactive),1.92 (inactive),0.235 (inactive),0.0644 (inactive),-0.698,-0.0559,1.17 (inactive),0.69,-0.723,-4.86 (inactive),0.236 (inactive),0.375 (inactive)
COC(=O)[C@@]1(Cc2ccccc2N=[N+]=[N-])N=C(c2ccc(OCCCO)cc2)O[C@H]1c1ccccc1,-4.36,-0.642 (inactive),-7.63 (inactive),1.66 (inactive),0.77 (inactive),1.76 (inactive),0.044 (inactive),-1.12 (inactive),-7.12,0.0472,0.37 (inactive),0.601,-1.85,-3.98 (inactive),0.069 (inactive),-0.447 (inactive)
CCOC(=O)C[C@H]1[C@H](OC(=O)c2cc3ccccc3oc2=O)[C@@H](NC(=O)c2ccc3ccccc3n2)c2cc(OCCCO)ccc2N1C(=O)c1ccc2ccccc2n1,0.165,-0.535 (inactive),0.35 (inactive),0.315 (inactive),-0.766 (inactive),-0.361 (inactive),1.72 (inactive),0.627 (inactive),-0.594,0.035,-0.276 (inactive),0.484,-1.15,-1.29 (inactive),-0.443 (inactive),-0.134 (inactive)
CCOC(=O)C1=CC[C@@H](c2ccccc2)N(S(=O)(=O)c2ccc(C)cc2)[C@H]1C=C(C)C,0.576,2.78 (inactive),-0.85 (inactive),0.274 (inactive),0.229 (inactive),1.65 (inactive),-0.147 (inactive),0.449 (inactive),-2.1,0.394,0.568 (inactive),0.721,-2.17,-0.721 (inactive),0.213 (inactive),0.0493 (inactive)
O=C1N(CCS(=O)(=O)c2ccccc2)Cc2ccccc2C[C@@]12COC(c1ccc(OCCCO)cc1)=N2,0.0549,1.58 (inactive),-5.12 (inactive),-0.211 (inactive),0.0379 (inactive),2.14 (inactive),0.862 (inactive),-0.691 (inactive),-3.43,0.167,0.913 (inactive),0.82,-2.05,-4.6 (inactive),-1.03 (inactive),-1.29 (inactive)
N#Cc1ccc(NN2C(C(O)c3ccccc3)C=CC3C(=O)N(c4ccccc4)C(=O)C32)cc1 (stereo not drawn),-0.822,-1.47 (inactive),-0.0476 (inactive),-0.804 (inactive),0.158 (inactive),-0.323 (inactive),-0.371 (inactive),0.0355 (inactive),-1.15,-0.0062,0.283 (inactive),0.026,0.635,-2.61 (inactive),0.422 (inactive),0.691 (inactive)
CN(C)C(=O)[C@@]1(Cc2ccccc2N=[N+]=[N-])N=C(c2ccc(OCCCO)cc2)O[C@H]1c1ccccc1N=[N+]=[N-],-0.663,0.582 (inactive),-1.8 (inactive),1.32 (inactive),-0.73 (inactive),2.9 (inactive),0.732 (inactive),-0.421 (inactive),-2.2,1.98,0.976 (inactive),0.596,-2.32,-4.6 (inactive),0.0092 (inactive),0.398 (inactive)
O=C1O[C@H](c2ccccc2)[C@H](c2ccccc2)N2[C@H]1[C@@H](C(=O)N1CCN(c3ncccn3)CC1)[C@]1(C(=O)Nc3ccc(C#CCCO)cc31)[C@H]2c1ccc(OCCO)cc1,0.956,1.01 (inactive),-0.901 (inactive),-0.692 (inactive),3.36 (inactive),1.2 (inactive),0.275 (inactive),-0.432 (inactive),0.747,0.256,0.756 (inactive),0.853,-1.9,-0.587 (inactive),0.177 (inactive),0.923 (inactive)
Cc1cc(C)c(C(O)C2C=CC3C(=O)N(c4ccccc4)C(=O)C3N2Nc2ccccc2)c(C)c1 (stereo not drawn),-0.156,0.439 (inactive),-0.307 (inactive),0.224 (inactive),1.14 (inactive),0.292 (inactive),-0.297 (inactive),0.445 (inactive),-0.0598,0.0542,0.733 (inactive),0.79,-0.0689,-3.33 (inactive),0.826 (inactive),0.41 (inactive)

# — PubChem BioAssay
